High-throughput results (PubChem BioAssay)
The full list was thinned out, with hits kept by preference.
Tb PYK inh = qHTS of Trypanosoma Brucei Inhibitors. pyruvate kinase (Trypanosoma brucei), Q57TT1. Potency, µM (top dose mostly 76.8 µM), without a hit: at the highest dose activity, negative = inhibition, actives largely listed as inhibitors. TbPYK enzyme, Kinase-Glo Plus ATP luminescence, 45 min. 0.12% of 410,000 active; note: potency is the fitted concentration of half-maximal effect; % is set by controls: 0 for no effect and ±100 for the full control effect; nearly all actives have a fitted effect of over 50% in size
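In this concentration-response screen, enzyme-free wells defined baseline while DMSO plates tracked drift. Each reaction combined TbPYK, substrate, compound and 130 uM ADP for 45 min at room temperature. Kinase-Glo Plus luminescence gave the signal.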
Giardia FBPA inh = qHTS Assay for Inhibitors of Fructose-1,6-bisphosphate Aldolase from Giardia Lamblia. A8B2U2. purified Giardia FBPA. Potency, µM (titrated, usually from 59.6 µM), without a hit: at the highest dose activity, negative = inhibition, hits mostly inhibitors. 0.71% of 290,000 active. AID 2451, 2010; note: potency is the fitted concentration of half-maximal effect; % is set by controls: 0 for no effect and ±100 for the full control effect; nearly all actives have a fitted effect of over 55% in size
Target sequence (A8B2U2 whole entry, looked up): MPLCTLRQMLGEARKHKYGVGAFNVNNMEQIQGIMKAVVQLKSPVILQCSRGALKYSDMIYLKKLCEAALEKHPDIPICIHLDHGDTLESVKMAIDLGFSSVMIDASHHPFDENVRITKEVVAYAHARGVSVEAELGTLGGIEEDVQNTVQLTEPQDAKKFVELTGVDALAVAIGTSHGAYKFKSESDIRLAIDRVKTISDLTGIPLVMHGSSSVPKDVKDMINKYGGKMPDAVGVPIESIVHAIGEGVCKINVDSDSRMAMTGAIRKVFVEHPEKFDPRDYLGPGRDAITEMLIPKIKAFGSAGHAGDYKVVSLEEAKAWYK
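Giardia FBPA (40 nM reagent) was preincubated 10 min at RT with compound (up to 57.5 uM final), then substrate plus GAPDH/TPI/NAD/arsenate coupling system with diaphorase/resazurin was added; resorufin fluorescence (525/598 nm) was read after 20 min.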
RE007 growth inh = qHTS Assay for Inhibitors of the HIV-1 protein Vpr; S. pombe RE007 Vpr strain, BacTiter-Glo ATP luminescence, 24 h; Potency, µM (series often up to 92.2 µM), for inactives: top-dose activity change, negative = less growth, most hits filed as inhibitors; 0.21% of 360,000 active; AID 651644, 2012; active = well fitted falling curve with a large enough effect; inconclusive = small, poorly fitted or top-dose-only effect; inactive = no such curve, though single readings can be large or run the other way; note: potency is the fitted concentration of half-maximal effect; % is set by controls: 0 for no effect and ±100 for the full control effect; nearly all actives have a fitted effect of over 50% in size
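Fission yeast strain RE007, carrying one chromosomally integrated HIV-1 vpr copy, was seeded at OD 0.01 in PMG+AL medium with 23 nL pinned compound. After 24 h at 30 °C and 99% humidity, viability was read by BacTiter-Glo luminescence.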
LmPK inh = qHTS Assay for Inhibitors of Leishmania Mexicana Pyruvate Kinase (LmPK) | Q27686 | purified LmPK, Kinase-Glo ATP luminescence, 1 h | Potency, µM (doses to about 57.5 µM), inactives show at the top dose activity change, negative = inhibition, actives largely listed as inhibitors | 0.37% of 290,000 active | AID 1721, 2009; note: potency is the fitted concentration of half-maximal effect; % is set by controls: 0 for no effect and ±100 for the full control effect
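Kinase-Glo luminescence read after 1 h RT reaction of 0.1 nM LmPK with 0.5 mM PEP and 0.1 mM ADP. Activity scaled between uninhibited and enzyme-free controls.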
Shiga inhibitor = A qHTS for Small Molecule Inhibitors of Shiga Toxin; Vero cells, Shiga toxin protein synthesis inhibition reporter; AID 2315, 2010; 9.2% of 290,000 active; inhibition, % at 38.7 µM; in the data active = inhibition mostly above about 28%, no sharp cut-off; inactive = mostly below about 43%; note: 0% is about no effect
Cycloheximide cs = Cycloheximide Counterscreen for Small Molecule Inhibitors of Shiga Toxin. max response, %. cell reporter, cycloheximide protein synthesis inhibition counterscreen. 12% of 300,000 active. AID 2314, 2010; in the data active = max response mostly above about 13%, no sharp cut-off; inactive = mostly below about 14%; note: read at 38.3 µM for the half of the compounds with a filed dose; 0% is about no effect
The depositor's hits bear a star; i = inactive; u = inconclusive; x = no result shown; + = active, no number. Unless noted, calls come from the whole dose curve; as a rule, active = well fitted curve in the direction sought with a large enough effect; inconclusive = small, poorly fitted or top-dose-only effect, or another doubt; inactive = no such curve, though single readings can be large; an effect the other way counts as inactive or inconclusive.

SMILES	Tb PYK inh	Giardia FBPA inh	RE007 growth inh	LmPK inh	Shiga inhibitor	Cycloheximide cs
Cc1cc(NC(=O)C(=O)c2c(C)[nH]c3ccccc23)no1	2.7%	8.7%	10.7%	1.7%	38.6	9.0
COc1ccc(-c2cc3nc4n(c(=O)c3s2)CCCCC4)cc1	2.2%	-7.6%	-6.7%	4.8%	78.2*	49.4*
COc1ccc(CCNC(=O)c2nc(SCc3ccc(F)cc3)ncc2Cl)cc1OC	-1.1%	x	x	x	x	x
O=C(N/N=C/c1ccco1)c1cc(C2CC2)[nH]n1	-6.0%	-1.6%	-5.4%	-28.0%	117.8*	35.2*
c1ccc2c(c1)ccc1nnc(-c3ccc4c(c3)OCO4)n12	-0.2%	-11.7%	-3.7%	0.4%	+	12.2*
Cc1oc2ccc(O)cc2c1C(=O)c1ccccc1	-0.1%	3.3%	-23.3%	-1.6%	45.2	14.7*
S=C(N/N=C/c1ccc(Cl)c(Cl)c1)Nc1ccccc1Cl	-6.7%	0.9%	16.5%	0.5%	30.2	22.7*
O=C(c1ccc(F)cc1)N1CCCC(c2nc(-c3ccncc3)no2)C1 (centres undefined)	-0.4%	x	3.2%	x	x	x
COCCNC(=O)C1CC(c2ccc([N+](=O)[O-])cc2)=NO1 (centres undefined)	2.0%	4.3%	17.3%	-0.9%	-3.6	-3.6
COc1ccccc1N1CCN(Cc2cc(C)c(C)cc2O)CC1	-2.8%	-3.5%	-17.1%	8.7%	-4.0	6.1
Cc1ccc(NC(=O)CC2Nc3ccccc3NC2=O)cc1Cl (centres undefined)	-0.7%	-3.8%	0.2%	-2.5%	107.8*	28.2*
Nc1c(C(=O)Nc2ccccc2)sc2nc(-c3cccnc3)ccc12	x	u	x	2.4%	70.2*	49.0*
Cc1cccc(-c2nc(NCCCN(C)C)c3ccccc3n2)c1	0.0%	u	u	3.0%	50.8	14.0*
CC(=O)Nc1cccc(NC(=O)c2ccc(COc3ccccc3)cc2)c1	3.7%	8.6%	-3.0%	-2.4%	109.1*	58.9*
Cc1nnc(SCc2nnc(-c3ccccc3Br)o2)n1-c1ccccc1	-1.1%	-2.6%	-7.7%	1.0%	19.0	1.0
O=C(Nc1ccccc1C(F)(F)F)c1cc2nc(-c3ccccc3)cc(-c3ccccc3)n2n1	-7.5%	x	x	x	x	x
O=C1c2ccccc2C(=O)N1CCCc1nc(-c2cccnc2)no1	3.0%	-0.3%	1.5%	2.1%	-5.7	-4.0
CCCCc1nc2cc(C(=O)N3CCC(O)CC3)ccc2o1	-7.4%	-5.1%	-10.5%	-9.0%	46.5*	38.4*
c1ccc(-n2ncc3c(NCCN4CCCCC4)ncnc32)cc1	2.1%	-2.7%	-7.8%	-1.8%	65.7*	52.0*
CCCCCCOC(=O)C[N+](C)(C)CCOC1CC2CCC1(C)C2(C)C (centres undefined)	-5.5%	3.5%	13.5%	-6.4%	17.3	19.3*
Cc1csc(NC(=O)/C=C/c2ccc(C)o2)n1	-1.5%	-15.5%	-20.0%	-0.6%	72.8*	30.8*
CCOc1ccc(C(=O)NCc2ccco2)cc1	-4.4%	u	1.8%	0.0%	62.7*	41.1*
Cc1ccc(C(=O)Nc2nc(-c3ccc(F)cc3)cs2)o1	2.9%	6.0%	u	-3.3%	91.7*	41.8*
Cn1cc(S(=O)(=O)N2CCCC2)cc1C(=O)NCCc1ccccc1	-5.6%	9.0%	7.4%	0.9%	17.5	11.5*
Cc1ccc(O)c(N=Nc2ccc(S(=O)(=O)N3CCCC3)cc2)c1	-13.4%	-0.7%	-11.2%	0.8%	42.2*	27.4*
SMILES	Tb PYK inh	Giardia FBPA inh	RE007 growth inh	LmPK inh	Shiga inhibitor	Cycloheximide cs
CCc1sc(C(=O)Nc2nc(-c3ccccn3)cs2)cc1C	-7.6%	x	u	x	x	x
CCc1cccc(-n2c(=O)c3cccnc3n2CC(=O)Nc2ccc(F)c(C)c2)c1	1.5%	x	x	x	x	x
CCc1ccc2ncc3c(-c4ccc(F)cc4)nn(CC(=O)NC4CCCCC4)c3c2c1	7.0%	x	x	x	x	x
COc1ccc(NC(=O)COc2ccc(/C=N/NC(=O)c3cccnc3)cc2OC)cc1	0.8%	2.7%	7.2%	2.2%	32.3*	10.3
O=C(N/N=C/c1ccc([N+](=O)[O-])cc1)c1cc(C2CC2)[nH]n1	5.0%	x	-1.0%	-4.8%	-16.6	-0.8
CN(C)c1ccc(/C=C/[N+](=O)[O-])cc1	-12.3%	5.0%	-27.2%	-11.5%	8.1	-1.0
N/C(=N\OC(=O)c1ccc(Cl)cc1)c1cccnc1	-5.7%	3.7%	u	u	174.8*	42.5*
CCCCNC(=O)C[C@@H]1C[C@@]2(C(=O)OC)CCCCC=C2N(Cc2ccc(Cl)cc2Cl)C1=O	-0.1%	x	10.3%	x	x	x
O=C(NCCNC(=O)c1ccc(-c2ccc(Cl)c(Cl)c2)o1)c1cnccn1	-1.1%	x	9.6%	-1.0%	11.4	-2.4
CC(C)(C)c1ccc(/C=N/NC(=S)Nc2cccnc2)cc1	x	-1.2%	x	3.6%	61.0	16.2*
CCC(C)c1ccc(NC(=O)Nc2cccnc2)cc1 (centres undefined)	-9.3%	15.1%	-8.2%	-2.5%	76.4*	79.6*
CCCC1=NN(c2ccc([N+](=O)[O-])cc2)C(=O)/C1=C\N(C)C	4.2%	1.6%	2.0%	-9.1%	23.6	11.2*
COc1ccc(NC(=O)c2oc3ccccc3c2NC(=O)Cc2coc3cc(C)ccc23)cc1	2.3%	x	x	x	x	x
COc1ccccc1N1CCN(/N=C(\C)c2ccccc2O)CC1	-8.9%	8.7%	-11.7%	-0.7%	33.7*	32.5*
O=C(NNC1CC(=O)N(c2ccc(Br)cc2)C1=O)c1cccs1 (centres undefined)	3.7%	2.7%	9.8%	3.0%	34.7*	13.7
Cc1cccnc1Nc1nc(-c2ccc(O)cc2O)cs1	-11.7%	-21.9%	-4.8%	-4.0%	112.4*	39.2*
CCOc1ccc(-c2cc(C(=O)NCCc3ccccc3)c3c(-c4ccc(C)cc4)[nH]nc3n2)cc1	-3.0%	x	x	x	x	x
Clc1ccc(OCc2noc(-c3ccsc3)n2)c(Cl)c1	-1.2%	-4.8%	12.3%	-8.1%	130.2*	49.8*
CCC(C)c1ccc(NC(=O)c2cccs2)cc1 (centres undefined)	-11.0%	-8.6%	-8.6%	-8.8%	58.7*	30.5*
CCOC(=O)c1sc(NC(=O)CCC(=O)O)nc1C	-5.1%	2.1%	12.2%	-1.6%	-8.8	-2.1
COCCn1c(C)cc(C(=O)COC(=O)CNC(=O)c2ccccc2)c1C	-6.7%	4.5%	2.5%	-0.6%	98.8*	60.7*
CC(C)(C)NC(=O)Nc1ccc(Br)cc1	7.9%	-5.0%	10.0%	-0.1%	83.4*	38.6*
CCCCN(CCCC)c1nc(-c2ccccc2)nc2ccccc12	-1.2%	x	x	x	x	x
COc1ccc(C2/C=C\CN([S+](=O)([O-])c3ccc4ccccc4c3)C(C)C(=O)N2Cc2ccc(F)cc2)cc1 (centres undefined)	x	-2.7%	x	x	148.5*	84.1
Cc1ccccc1NC(=S)NC(=O)C1CCCCC1	-8.2%	x	-24.6%	-7.6%	44.7	18.9*
Cc1c(NC(=O)COC(=O)c2ccc(O)cc2)c(=O)n(-c2ccccc2)n1C	-0.3%	x	6.2%	x	x	x
